Calls of active or inactive are those of the source. Rule for the calls: active = hit-call score of the fitted dose curve at least 0.9, where 1 is the maximum; inactive = score below 0.9.
Tests used:
[1] = read-out: Interferon-gamma inducible Protein 10 (IP10), CXCL10 (gene 3627); test: BSK_hDFCGF_IP10: BioMAP Diversity Plus: hDFCGF Assay for Interferon-gamma inducible Protein 10 (IP10) Biomarker Activity (AID 2283053); conditions: primary human foreskin fibroblasts; actives raise or lower the signal
Summary of the method: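 ELISA quantification of IP-10 after a 24 h chemical exposure of human dermal foreskin fibroblast primary cultures. Both increases and decreases versus DMSO fitted.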

[2] = read-out: Urokinase-type plasminogen activator receptor (uPAR), PLAUR (gene 5329); test: BSK_CASM3C_uPAR: BioMAP Diversity Plus: CASM3C Assay for Urokinase-type plasminogen activator receptor (uPAR) Biomarker Activity (AID 2283054); conditions: primary human coronary artery smooth muscle cells; actives raise or lower the signal;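 note: cell-surface uPAR protein level quantified by ELISA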
[3] = read-out: Vascular cell adhesion molecule 1 (VCAM1), VCAM1 (gene 7412); test: BSK_CASM3C_VCAM1: BioMAP Diversity Plus: CASM3C Assay for Vascular cell adhesion molecule 1 (VCAM1) Biomarker Activity (AID 2283055); conditions: primary human coronary artery smooth muscle cells; actives raise or lower the signal;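 note: VCAM-1 protein level quantified by ELISA on the cells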
[4] = read-out: Collagen III, COL3A1 (gene 1281); test: BSK_hDFCGF_CollagenIII: BioMAP Diversity Plus: hDFCGF Assay for Collagen III Biomarker Activity (AID 2283056); conditions: primary human foreskin fibroblasts; actives raise or lower the signal
Summary of the method: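 hDFCGF primary human dermal fibroblasts; 24 h chemical exposure; collagen III by ELISA; bidirectional curve fit vs DMSO baseline (gain or loss of signal).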

[5] = read-out: Epidermal growth factor receptor (EGFR), EGFR (gene 1956); test: BSK_hDFCGF_EGFR: BioMAP Diversity Plus: hDFCGF Assay for Epidermal growth factor receptor (EGFR) Biomarker Activity (AID 2283057); conditions: primary human foreskin fibroblasts; actives raise or lower the signal
Summary of the method: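 EGFR levels by ELISA in human dermal fibroblast cultures, 24 h post-treatment, fitted bidirectionally versus DMSO. Parallel wells stained with sulforhodamine B to detect overt cytotoxicity.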

[6] = read-out: Interleukin-8 (IL8), CXCL8 (gene 3576); test: BSK_hDFCGF_IL8: BioMAP Diversity Plus: hDFCGF Assay for Interleukin-8 (IL8) Biomarker Activity (AID 2283058); conditions: primary human foreskin fibroblasts; actives raise or lower the signal
Summary of the method: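 ELISA read-out of IL-8 from primary human foreskin fibroblast cultures taken 24 h after dosing; values are bidirectional fits relative to DMSO vehicle.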

[7] = BSK_hDFCGF_Proliferation: Cell Proliferation Assessment in the BioMAP Diversity Plus: hDFCGF Assay (AID 2283059); conditions: primary human foreskin fibroblasts;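 note: curves fitted for both rise and fall of signal versus DMSO baseline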
Summary of the method: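 This proliferation readout used SRB total-protein staining of human foreskin fibroblasts […], normalized to DMSO with bidirectional curve fitting.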

[8] = read-out: Macrophage colony-stimulating factor (MCSF), CSF1 (gene 1435); test: BSK_hDFCGF_MCSF: BioMAP Diversity Plus: hDFCGF Assay for Macrophage colony-stimulating factor (MCSF) Biomarker Activity (AID 2283060); conditions: primary human foreskin fibroblasts; actives raise or lower the signal
Summary of the method: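 ELISA read-out of M-CSF in human dermal foreskin fibroblast cultures, 24 h after chemical dosing; gain or loss of signal fitted bidirectionally relative to DMSO baseline.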

[9] = BSK_hDFCGF_SRB: Viability Assessment in the BioMAP Diversity Plus: hDFCGF Assay (AID 2283061); conditions: primary human foreskin fibroblasts;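 note: cells exposed to compound for 24 h before the read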
Summary of the method: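 Primary human foreskin fibroblasts; 24 h post-dose; fixed 10% TCA, stained 0.1% SRB, A560 read; total protein as overt cytotoxicity measure; curves fit bidirectionally vs DMSO control.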

[10] = read-out: TIMP metallopeptidase inhibitor 1 (TIMP1), TIMP1 (gene 7076); test: BSK_hDFCGF_TIMP1: BioMAP Diversity Plus: hDFCGF Assay for TIMP metallopeptidase inhibitor 1 (TIMP1) Biomarker Activity (AID 2283062); conditions: primary human foreskin fibroblasts; actives raise or lower the signal
Summary of the method: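 ELISA readout of TIMP-1 from human dermal foreskin fibroblast cultures 24 h post-dosing. Curves were fitted in both directions against DMSO baseline, with SRB total-protein staining in parallel cultures as a cytotoxicity check.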

[11] = read-out: Monokine induced gamma interferon (MIG), CXCL9 (gene 4283); test: BSK_hDFCGF_MIG: BioMAP Diversity Plus: hDFCGF Assay for Monokine induced gamma interferon (MIG) Biomarker Activity (AID 2283063); conditions: primary human foreskin fibroblasts; actives raise or lower the signal
Summary of the method: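 Fibroblasts (human foreskin, primary) dosed, 24 h, MIG by ELISA; fit bidirectional vs DMSO.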

[12] = read-out: Matrix Metallopeptidase 1 (MMP1), MMP1 (gene 4312); test: BSK_hDFCGF_MMP1: BioMAP Diversity Plus: hDFCGF Assay for Matrix Metallopeptidase 1 (MMP1) Biomarker Activity (AID 2283064); conditions: primary human foreskin fibroblasts; actives raise or lower the signal
Summary of the method: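 ELISA read-out of MMP1 from human foreskin fibroblasts (primary skin cells), 24 h post-dose. Gain or loss of signal was fitted bidirectionally versus DMSO negative control; cytotoxicity was checked by SRB in parallel cultures.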

[13] = read-out: Vascular cell adhesion molecule 1 (VCAM1), VCAM1 (gene 7412); test: BSK_hDFCGF_VCAM1: BioMAP Diversity Plus: hDFCGF Assay for Vascular cell adhesion molecule 1 (VCAM1) Biomarker Activity (AID 2283065); conditions: primary human foreskin fibroblasts; actives raise or lower the signal
Summary of the method: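 ELISA read-out of VCAM-1 on human skin fibroblasts, 24 h post-dose; gain or loss of signal fitted bidirectionally against DMSO baseline.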

[14] = read-out: Intercellular Adhesion Molecule 1 (ICAM1), ICAM1 (gene 3383); test: BSK_KF3CT_ICAM1: BioMAP Diversity Plus: KF3CT Assay for Intercellular Adhesion Molecule 1 (ICAM1) Biomarker Activity (AID 2283067); conditions: primary human keratinocytes with fibroblasts; actives raise or lower the signal
Summary of the method: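 ELISA readout of ICAM-1; KF3CT human skin co-culture (keratinocytes + foreskin fibroblasts), 24 h post-dose; gain/loss fit vs DMSO baseline.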

[15] = read-out: Interferon-gamma inducible Protein 10 (IP10), CXCL10 (gene 3627); test: BSK_KF3CT_IP10: BioMAP Diversity Plus: KF3CT Assay for Interferon-gamma inducible Protein 10 (IP10) Biomarker Activity (AID 2283068); conditions: primary human keratinocytes with fibroblasts; actives raise or lower the signal
Summary of the method: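 Signal is secreted/surface IP-10 by ELISA in a human primary skin co-culture of keratinocytes and foreskin fibroblasts, taken 24 h post-dosing; DMSO served as negative control.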

[16] = BSK_KF3CT_SRB: Viability Assessment in the BioMAP Diversity Plus: KF3CT Assay (AID 2283069); conditions: primary human keratinocytes with fibroblasts;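 note: read 24 h after compound addition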
Summary of the method: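 SRB read-out at 560 nm (0.1% stain, TCA-fixed cells) gauges overt cytotoxicity in a human skin keratinocyte–fibroblast co-culture 24 h post-dosing. Signal change was fitted bidirectionally relative to DMSO control.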

[17] = read-out: TIMP metallopeptidase inhibitor 2 (TIMP2), TIMP2 (gene 7077); test: BSK_KF3CT_TIMP2: BioMAP Diversity Plus: KF3CT Assay for TIMP metallopeptidase inhibitor 2 (TIMP2) Biomarker Activity (AID 2283071); conditions: primary human keratinocytes with fibroblasts; actives raise or lower the signal
Summary of the method: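 TIMP-2 measured by ELISA at 24 h in human keratinocyte/fibroblast primary co-cultures exposed to chemicals. Both increases and decreases were fitted against DMSO. Parallel cultures were stained with SRB for total protein as an overt-cytotoxicity check.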

[18] = read-out: Transforming growth factor beta 1 (TGFb1), TGFB1 (gene 7040); test: BSK_KF3CT_TGFb1: BioMAP Diversity Plus: KF3CT Assay for Transforming growth factor beta 1 (TGFb1) Biomarker Activity (AID 2283072); conditions: primary human keratinocytes with fibroblasts; actives raise or lower the signal
Summary of the method: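 ELISA quantifies TGF-b1 at 24 h post-dose in a primary human skin co-culture of keratinocytes and fibroblasts, with gain or loss judged against DMSO. Parallel SRB total-protein staining flags overt cytotoxicity.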

[19] = read-out: Interleukin-1 alpha (IL1a), IL1A (gene 3552); test: BSK_KF3CT_IL1a: BioMAP Diversity Plus: KF3CT Assay for Interleukin-1 alpha (IL1a) Biomarker Activity (AID 2283070); conditions: primary human keratinocytes with fibroblasts; actives raise or lower the signal
Summary of the method: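 Primary skin co-culture (keratinocytes, foreskin fibroblasts), 24 h exposure; ELISA for IL-1a; bidirectional curve fit vs DMSO.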

[20] = read-out: Plasminogen activator inhibitor-1 (PAI1), SERPINE1 (gene 5054); test: BSK_hDFCGF_PAI1: BioMAP Diversity Plus: hDFCGF Assay for Plasminogen activator inhibitor-1 (PAI1) Biomarker Activity (AID 2283066); conditions: primary human foreskin fibroblasts; actives raise or lower the signal
Summary of the method: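 PAI-1 levels in human dermal foreskin fibroblasts were quantified by ELISA 24 h after dosing, with gain or loss analysed against DMSO. Overt cytotoxicity was checked by sulforhodamine B total-protein staining in parallel cultures.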

Measured: AC50

CC(C)(C)c1ccccc1
not listed: [19] | [20]
inactive: all other assays above

NCCOCCOCCN
active: [7] 14.6 µM
not listed: [10] | [12] | [19] | [20]
inactive: all other assays above

CC(=O)[C@@]1(O)CC[C@H]2[C@@H]3CCC4=CC(=O)CC[C@]4(C)[C@H]3CC[C@@]21C
not listed: [10] | [12] | [19] | [20]
inactive: all other assays above

CN(C)C(=O)NC1(c2ccccc2)CCN(CCC[C@]2(c3ccc(Cl)c(Cl)c3)CCCN(C(=O)c3ccccc3)C2)CC1
active: [7] 6.29 µM
not listed: [20]
inactive: all other assays above

O=C(NS(=O)(=O)/C=C/c1cccs1)c1ccc(F)cc1Br
active: [1] 30.9 µM | [7] 6.17 µM | [19] 2.09 µM
not listed: [10] | [12]
inactive: all other assays above

CC(=O)CC(c1ccccc1)c1c(O)c2ccccc2oc1=O (centres undefined)
not listed: [12] | [19]
inactive: all other assays above

C#CC(O)C(CC)CCCC (centres undefined)
not listed: [8]
inactive: all other assays above
